Compound activity deposited in PubChem BioAssay by National Center for Advancing Translational Sciences (NCATS).
Hits are enriched below; roughly 22% of the tested compounds scored in any of these assays.
CHX counter – Cycloheximide Counterscreen for Small Molecule Inhibitors of Shiga Toxin | cell reporter, cycloheximide protein synthesis inhibition counterscreen | max response, % | hit rate 12% among 300,000; in the data active = max response mostly above about 13%, no sharp cut-off; inactive = mostly below about 14%; also: read at 38.3 µM for the half of the compounds with a filed dose
Pf growth 48h – Primary qHTS for delayed death inhibitors of the malarial parasite plastid, 48 hour incubation; P. falciparum luciferase growth in erythrocytes, 48 h; Potency, µM (titrated, usually from 28.7 µM), most hits filed as inhibitors; hit rate 5.9% among 310,000; AID 504832, 2011
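Parasite viability was followed by luminescence of a genomically integrated firefly luciferase. Cultures held 0.1% parasitemia at 2% hematocrit (final), incubated under 5% CO2 at 37 C.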
Pf growth 96h – Primary qHTS for delayed death inhibitors of the malarial parasite plastid, 96 hour incubation; Potency, µM (titrated, usually from 28.7 µM), most hits filed as inhibitors; AID 504834, 2011; P. falciparum luciferase reporter growth, 96 h; hit rate 6.9% among 320,000
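Plates of compound plus infected erythrocytes (2% hematocrit, 0.05% parasitemia final) incubate 96 hours, 37 C, 5% CO2. Detection reagent added; reduced luminescence from the parasites' luciferase reporter flags inhibition.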
Shiga toxin inh – A qHTS for Small Molecule Inhibitors of Shiga Toxin; Vero cells, Shiga toxin protein synthesis inhibition reporter; inhibition, % at 38.7 µM; hit rate 9.2% among 290,000; AID 2315, 2010; in the data active = inhibition mostly above about 28%, no sharp cut-off; inactive = mostly below about 43%
LmPK inh – qHTS Assay for Inhibitors of Leishmania Mexicana Pyruvate Kinase (LmPK) | Q27686 | purified LmPK, Kinase-Glo ATP luminescence, 1 h | Potency, µM (highest dose often 57.5 µM), most hits filed as inhibitors | hit rate 0.37% among 290,000
Target sequence (Q27686 whole entry, looked up): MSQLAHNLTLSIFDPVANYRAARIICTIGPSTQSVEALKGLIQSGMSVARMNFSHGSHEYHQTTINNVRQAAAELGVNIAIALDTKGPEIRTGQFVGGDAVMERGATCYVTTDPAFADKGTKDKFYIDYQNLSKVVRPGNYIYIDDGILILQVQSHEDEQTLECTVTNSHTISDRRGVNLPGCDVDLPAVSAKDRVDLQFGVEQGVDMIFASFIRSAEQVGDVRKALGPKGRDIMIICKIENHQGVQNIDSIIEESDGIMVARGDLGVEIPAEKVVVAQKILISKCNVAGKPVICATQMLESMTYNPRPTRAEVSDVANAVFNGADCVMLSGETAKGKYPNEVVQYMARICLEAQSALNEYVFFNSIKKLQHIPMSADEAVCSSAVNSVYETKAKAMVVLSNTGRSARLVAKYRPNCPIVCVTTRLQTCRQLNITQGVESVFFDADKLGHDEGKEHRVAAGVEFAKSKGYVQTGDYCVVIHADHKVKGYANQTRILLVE
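In 50 mM imidazole pH 7.2 with 7 mM MgCl2, LmPK (0.1 nM) turned over PEP (0.5 mM) and ADP (0.1 mM) for 1 h at room temperature. Luciferase read-out of ATP.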
A number is an active result; i = inactive; ? = inconclusive; nt = not tested or not shown; [ ] = another dose, or the depositor's remark. Unless noted, calls follow the shape of the dose curve; as a rule, active = well fitted inhibition curve with a large enough effect; inconclusive = small, poorly fitted or top-dose-only effect, or another doubt; inactive = no such curve, though single readings can be large or run the other way.

SMILES	CHX counter	Pf growth 48h	Pf growth 96h	Shiga toxin inh	LmPK inh
O=[N+]([O-])c1cccc(CN2C(COCc3ccccc3)CCC=CS2(=O)=O)c1 (centres undefined)	38	nt	nt	82	nt
Fc1ccccc1/C=N/Nc1ncnc2ccccc12	41	i	i	i	i
CCCCCC(=O)Nc1ccc(-c2csc(C)n2)cc1	46	i	i	77	i
CCOC(=O)C1=C(N)Oc2cc(O)ccc2C1c1cccc([N+](=O)[O-])c1 (centres undefined)	i	i	i	i	i
COCCn1c(SC(C(=O)Nc2cc(C)ccc2OC)c2ccccc2)nnc1-c1ccc(Cl)cc1 (centres undefined)	i	13.1µM	9.28µM	i	i
COC(=O)C1CCN(C(=O)CSc2nc3nc(C)cc(C)n3n2)CC1	nt	i	i	nt	nt
COCC(C)NC(=O)COCc1cc(-c2ccc3c(c2)OCO3)on1 (centres undefined)	i	i	i	i	i
O=C(OCC(=O)N1CCCCC1)c1cc2ccccc2cc1O	24.1	i	9.28µM	i	i
C[C@H]1OC(OC2C(O)[C@@H](O)C(OC3C(O)[C@@H](O)C(O)O[C@@H]3CO)O[C@@H]2CO)[C@H](O)C(O)C1N[C@H]1C=C(CO)[C@@H](O)[C@H](O)C1O (some centres undefined)	i	i	i	i	nt
O=C(O)c1ccc(C(=O)Nc2ccc(F)cc2)cc1	nt	i	i	nt	nt
O=C(CC1Nc2ccccc2NC1=O)NCC1COc2ccccc2O1 (centres undefined)	i	11.7µM	i	i	i
C#CCOCCOCCOCCNc1nc(N2CCN(C(=O)[C@H]([C@@H](C)O)n3cc(CCCCN)nn3)CC2)nc(N2CCN(C(=O)[C@H](C)n3cc(CCCN=C(N)N)nn3)CC2)n1	i	i	?	i	i
Cc1ccc(NC2=CC(=O)C(=O)c3ccccc32)c(C)c1	nt	0.83µM	0.59µM	nt	nt
CC(=O)N1CCc2cc(S(=O)(=O)CCC(=O)NCCc3ccccc3)ccc21	i	i	i	i	i
COc1cccc(C#Cc2c(C=O)n(C)c3ccccc23)c1	nt	13.1µM	?	nt	nt
CC1CC(C)CN(S(=O)(=O)c2ccc(NC(=O)C3CSC4(C)CCC(=O)N34)cc2)C1 (centres undefined)	nt	?	9.3µM	nt	nt
Cn1c(N)c(C(=O)CSc2nnc(-c3cccs3)n2C2CC2)c(=O)[nH]c1=O	nt	i	?	nt	nt
COc1ccc(NC(=O)Cn2nnc(-c3ccccc3NC(=O)c3cccs3)n2)cc1	i	1.9µM	?	i	i
CCOC(=O)c1c(NC(=O)CCl)sc(CN(C)C)c1-c1ccccc1	i	13.1µM	?	i	i
CCOC(=O)c1c(C)[nH]c(N=Nc2ccc(C)cc2C)c1C	36.6	i	i	182.6	i
CCN(CC)c1ccc(NC(=O)c2cccc(C)c2)cc1S(=O)(=O)Nc1ccccc1OC	i	7.38µM	2.94µM	i	i
COC(=O)c1cccnc1	i	i	i	i	nt
COc1ccc(CC(=O)OCC(=O)Nc2c(C)n(C)n(-c3ccccc3)c2=O)cc1OC	nt	i	i	nt	nt
CC(C)C(c1nnnn1Cc1ccco1)N1CCN(c2cccc(Cl)c2)CC1 (centres undefined)	i	i	i	i	i
Cc1cccc(C(=O)Nc2ccc3c(c2)C(=O)NC3=O)c1	20.9	i	i	i	i
SMILES	CHX counter	Pf growth 48h	Pf growth 96h	Shiga toxin inh	LmPK inh
C=C1C(=O)O[C@@H]2C[C@@H](C)[C@@H]3C4OC4C(=O)[C@@]3(C)[C@@H](O)[C@H]12 (some centres undefined)	i	3.3µM	3.3µM	i	i
CCN(CC)S(=O)(=O)c1cccc(-c2nnc(SCC(N)=O)n2C)c1	i	i	?	i	i
CC1CCN(c2ccc(NC(=O)c3ccc([N+](=O)[O-])o3)cc2)CC1	nt	?	i	nt	nt
O=C(Nc1ccc(F)cc1)/C(=C1/CCCCCN1)[N+](=O)[O-]	i	i	i	i	i
COc1ccc(C(C(=O)NC2CCCCC2)N(CC2CCCO2)C(=O)C2COc3ccccc3O2)cc1OC (centres undefined)	i	11.7µM	i	i	i
O=[N+]([O-])c1ccccc1NCCOc1ccccc1	73	i	i	72	i
CC(=O)Oc1ccc(C(=O)Nc2ccc3c(c2)OCCO3)cc1	25.9	i	?	nt	?
O=C(NCc1cc([N+](=O)[O-])ccc1O)c1cccnc1Sc1ccc(Cl)cc1	39.7	i	?	42.5	i
COc1cc2c(cc1OC)C(C)N(C(=O)Nc1cc(C)cc(C)c1)CC2 (centres undefined)	i	?	?	i	i
COc1cc(/C=N\NC(=O)CC#N)ccc1OC/C=C/c1ccccc1	i	i	i	i	i
COc1cccc(C(=O)Nc2ccc(NC(=O)C3C4C=CC(C4)C3C(=O)O)cc2)c1 (centres undefined)	40.8	i	i	141.7	i
Cc1ccnc(NC(=O)CCC(=O)N(CC(=O)NCc2ccc(F)cc2)Cc2ccccc2)c1	i	i	i	i	i
